TDP1 cell CPT: growth inhibition of DT40 Tdp1-/-;hTDP1 cells with camptothecin (screen for TDP1 inhibitors). chicken DT40 Tdp1-/-;hTDP1 cells + 20 nM CPT, ATP luminescence, 48 h. Potency, µM (doses to about 46.2 µM), for the others: at the top dose activity change, negative = growth inhibition, usual class: inhibitors. 420,000 tested, 12% active; note: nearly all actives have a fitted effect of over 55% in size
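Cell growth measured by CellTiter-Glo luminescence after a minimum 48 h, 37 C compound exposure with 20 nM CPT in Tdp1-knockout DT40 cells stably expressing hTDP1, seeded 400/well; qHTS titration format.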
DT40 TDP1 no CPT: qHTS for Inhibitors of human tyrosyl-DNA phosphodiesterase 1 (TDP1): qHTS in cells in absence of CPT. 420,000 tested, 15% active. Potency, µM (series often up to 46.2 µM), without a hit: top-dose activity change, negative = growth inhibition, hits mostly inhibitors. AID 686978, 2013. DT40 Tdp1-/- hTDP1 cells, no CPT, ATP luminescence, 48 h; note: nearly all actives have a fitted effect of over 55% in size
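Stably hTDP1-transfected Tdp1-null chicken DT40 cells were treated with library compounds minus camptothecin and grown for at least 48 hr at 37 °C, after which cellular ATP was quantified by luminescence.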
TDP1 inh: TDP1 (human) enzyme inhibition. 350,000 tested, 0.28% active. AID 485290. recombinant TDP1, AlphaScreen DNA substrate cleavage. Potency, µM (doses to about 130 µM), inactives show top-dose activity change, negative = inhibition, most hits filed as inhibitors; note: nearly all actives have a fitted effect of over 40% in size
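Recombinant human Tdp1 (E. coli-expressed, 1 nM final) preincubated with compounds 15 min at room temperature, then 5'-biotin/3'-phosphotyrosine-FITC DNA substrate (15 nM final) added for 5 min. AlphaScreen beads (10 ug/ml final) added 10 min; cleavage lowers signal.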
KAT2A inh: inhibitors of human GCN5L2 histone acetyltransferase; Potency, µM (top dose mostly 58.9 µM), for inactives: at the top dose activity change, negative = inhibition, actives largely listed as inhibitors; 390,000 tested, 0.21% active; GCN5L2 HAT assay, ThioGlo1 CoA-SH fluorescence; Q92830
Target sequence (Q92830 whole entry, looked up): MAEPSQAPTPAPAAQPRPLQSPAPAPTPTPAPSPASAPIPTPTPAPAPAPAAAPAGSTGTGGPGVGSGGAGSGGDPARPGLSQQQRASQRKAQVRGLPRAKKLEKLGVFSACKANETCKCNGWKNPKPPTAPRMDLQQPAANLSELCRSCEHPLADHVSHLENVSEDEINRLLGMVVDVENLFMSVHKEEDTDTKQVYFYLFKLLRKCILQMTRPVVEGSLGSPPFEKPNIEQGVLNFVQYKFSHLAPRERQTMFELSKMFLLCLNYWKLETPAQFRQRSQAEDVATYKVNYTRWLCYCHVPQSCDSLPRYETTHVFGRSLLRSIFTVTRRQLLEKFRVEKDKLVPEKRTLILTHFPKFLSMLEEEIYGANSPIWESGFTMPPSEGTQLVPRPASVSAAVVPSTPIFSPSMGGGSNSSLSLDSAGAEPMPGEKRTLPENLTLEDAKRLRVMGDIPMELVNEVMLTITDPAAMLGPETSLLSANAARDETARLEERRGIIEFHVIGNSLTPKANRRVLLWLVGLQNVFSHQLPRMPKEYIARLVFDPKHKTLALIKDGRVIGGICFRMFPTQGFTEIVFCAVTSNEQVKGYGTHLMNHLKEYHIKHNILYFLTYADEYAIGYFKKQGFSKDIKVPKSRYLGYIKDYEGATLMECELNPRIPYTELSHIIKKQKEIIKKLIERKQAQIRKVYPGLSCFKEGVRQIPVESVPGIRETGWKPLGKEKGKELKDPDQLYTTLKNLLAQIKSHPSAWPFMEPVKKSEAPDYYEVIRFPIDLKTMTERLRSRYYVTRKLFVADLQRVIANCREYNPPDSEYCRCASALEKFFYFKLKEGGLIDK
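ThioGlo1-coupled HAT assay: 20nM GCN5L2, 70uM acetyl-CoA, 75uM H3(1-25) peptide, pH 7.5. Fluorescence read at 340/540nm at start and after 20 min at room temperature.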
PLK1 PBD block: inhibitors of human PLK1 polo-box domain binding. Potency, µM, for the others: max response, negative = inhibition, actives largely listed as inhibitors. 360,000 tested, 2.8% active. P53350. Plk1 PBD binding of FITC phosphopeptide, fluorescence polarization; note: series mostly up to about 57 µM; nearly all actives have a fitted effect of over 65% in size
VDR inh: inhibitors of human vitamin D receptor; VDR-SRC2-3 peptide fluorescence polarization, 2 h; Potency, µM, for the others: max response, negative = inhibition, most hits filed as inhibitors; AID 504847; P11473; 400,000 tested, 0.93% active
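After 23 nl compound addition and a short centrifugation, plates sat for 2 hours at ambient temperature; polarization of fluorescence then indicated loss of VDR binding to peptide SRC2-3.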
Numbers without * were called inactive; u = inconclusive; x = no result shown; [ ] = dose if it differs, or a comment. This is a sample that favours compounds with a hit; in the whole collection about 18% have one here. Calls come from the whole dose curve; as a rule, active = well fitted curve in the direction sought with a large enough effect; inconclusive = small, poorly fitted or top-dose-only effect, or another doubt; inactive = no such curve, though single readings can be large; an effect the other way counts as inactive or inconclusive. % is set by controls: 0 for no effect and ±100 for the full control effect; potency is the fitted concentration of half-maximal effect.

SMILES	TDP1 cell CPT	DT40 TDP1 no CPT	TDP1 inh	KAT2A inh	PLK1 PBD block	VDR inh
COCCCNC(=O)C(C)N1c2cccc3cccc(c23)S1(=O)=O (centres undefined)	21µM*	21µM*	x	7%	11µM*	71µM*
O=c1[nH]c2ccc(NCc3ccc(-c4ccccc4F)o3)cc2[nH]1	23µM*	18µM*	7%	-5%	x	12%
CN(Cc1ccccc1)C1=CC(=[N+]2CCCCC2)CC(C)(C)C1	0.15µM*	0.01µM*	8%	-15%	-1%	3%
COC(=O)c1ccc(NC(=O)CCS(=O)(=O)c2ccc3c(c2)NC(=O)C(C)S3)cc1 (centres undefined)	u	u	-1%	2%	6µM*	u
C=C[C@]1(C)C=C2C(=O)[C@@]3(O)OC(=O)[C@@]4(CCCC(C)(C)[C@H]34)[C@@]2(O)CC1	0.65µM*	1.6µM*	x	x	u	x
CC1(C(=O)Nc2ccccc2F)CCN1C(=O)Cc1cc(F)ccc1F (centres undefined)	-1%	u	x	x	-9%	x
Cc1ccccc1Nc1c(-c2ccccc2)nc2cccc(C)n12	u	3.2µM*	0%	3%	x	12%
CCOC(=O)N1CCN(C(=O)C[C@@H]2C[C@@]3(C(=O)OCC)CCCC=C3N(CCc3ccc(OC)c(OC)c3)C2=O)CC1	u	u	x	x	6%	x
CCOc1ccccc1CNn1cnnc1SCC(=O)NC(C)(C)C	3%	-2%	x	x	-5%	x
COc1ccc(NS(=O)(=O)c2ccc(NC(=O)N3CCCC3)cc2)cc1	-9%	-24%	3%	-2%	x	3%
Cc1ccc(S(=O)(=O)N(C)C)cc1NC(=O)Cn1c(CN2CCOCC2)nc2ccccc2c1=O	u	0%	3%	-5%	3%	-13%
CN(Cc1cnc2ccccn12)C1CCN(c2cccc(NC(=O)c3cccnc3)c2)CC1	5%[9.04 µM]	u	x	x	x	x
O=C(N/N=C/c1cccs1)c1n[nH]c2c1CCC2	4.1µM*	3.7µM*	3%	-3%	-6%	-2%
COc1ccc(C(=O)N2CCN(c3ccc(C)cc3)CC2)cc1OC	u	u	1%	-4%	-18%	9%
CC1CN(S(=O)(=O)c2cccc(C(=O)N(C)C3CCN(C)CC3)c2)CC(C)O1 (centres undefined)	-1%	6%	1%	2%	1%	-3%
COc1ccc(C2/C=C\CN(C(=O)C3CC3)[C@H](Cc3ccccc3)C(=O)N2Cc2ccc(F)cc2)cc1 (some centres undefined)	16µM*	23µM*	4%	17%	-2%	-18%
COc1ccc(CC(=O)Nc2cc(S(=O)(=O)N3CCOCC3)ccc2N2CCOCC2)cc1OC	2%	-12%	x	x	-6%	-15%
CSC1=NSC2=NC(=O)/C(=C\c3coc4ccccc4c3=O)C(=N)N12	-26%	u	-3%	-22%	27µM*	u
O=C(Nc1cccc(F)c1)N1CCCC(CNS(=O)(=O)Cc2ccccc2)C1 (centres undefined)	3%	-10%	2%	1%	-2%	11%
Cc1ccc(Cn2cc(S(=O)(=O)c3cccc(Cl)c3)c(=O)c3cc(F)c(N4CCOCC4)cc32)cc1	-13%	-4%	5%	0%	x	15%
CCOC(=O)Cc1csc(NC(=O)c2sc3nc4c(C)cc(C)cc4cc3c2N)n1	u	18µM*	-3%	-12%	-21%	16%
CCCN1CCC(=O)N([C@H](COc2ccccc2)c2ccccc2)CC1	u	21µM*	x	-3%	-4%	-18%
Cc1ccc(C2CC(=O)N(Cc3ccccc3)c3c2c(C)nn3-c2nc(C)cc(C)n2)cc1 (centres undefined)	u	u	4%	2%	x	1%
Cn1cnc([N+](=O)[O-])c1Sc1ccc(Br)cc1	u	u	-3%	-3%	-13%	-5%
O=C1CCc2cc(S(=O)(=O)Nc3ccc(Cl)cc3)ccc2N1	x	x	1%	x	x	x
COc1ccc(S(=O)(=O)N(C)CC(=O)Nc2ccc(C)cc2)cc1OC	23µM*	u	-8%	-8%	-10%	-20%

Bioassay records from PubChem.
